Screens: PubChem, several laboratories
The list is not random: actives were taken first. Their share in the collection is about 1.3%.
SRC3 inh – inhibitors of human steroid receptor coactivator 3 (SRC3); HEK293 GAL4-SRC3 luciferase reporter, luminescence; Q9Y6Q9; inhibition, % at 3.6 µM; AID 588352; 360,000 compounds, 0.17% hits;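 active = inhibition above a per-campaign cutoff, the mean of all compounds plus 3 SD, cut at about 60% in these data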;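 note: higher means less SRC3-driven luciferase light from the GAL4 reporter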
SRC2 inh – inhibits human steroid receptor coactivator 2. HEK293 GAL4-SRC2 luciferase reporter, luminescence. 370,000 compounds, 0.17% hits. inhibition, % at 9 µM. Q15596;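 active = inhibition above the mean inhibition of all tested compounds plus 3 SD, set per campaign, cut at about 52% in these data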
NR2F2 inh – inhibitors of human COUP-TFII (NR2F2); inhibition, % at 8.6 µM; HEK293T NGFI-A luciferase reporter, luminescence; 370,000 compounds, 0.7% hits; P24468;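 active = inhibition above a per-plate cutoff, mean inhibition of test wells between control levels plus 3 SD, cut at about 38% in these data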;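 note: cells cotransfected with COUP-TFII expression vector driving the NGFI-A reporter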
NCOA1 inh – human NCOA1 inhibition | Q15788 | HEK293 GAL4-SRC1 luciferase reporter, luminescence | inhibition, % at 3.6 µM | 360,000 compounds, 0.12% hits;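 active = inhibition above the campaign mean plus 3 SD, with each screening campaign given its own cutoff, cut at about 60% in these data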
Gli-Sufu antag – Gli-Sufu pathway antagonism. Sufu-KO-LIGHT fibroblasts, Gli luciferase reporter luminescence. inhibition, % at 5 µM. 340,000 compounds, 0.74% hits;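 active = inhibition above about 55%, limit read from the data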
NR5A2 inv ag – suppresses constitutive activity of human LRH-1; O00482; HEK293T StAR-luciferase reporter, LRH-1 transfected, 24 h; inhibition, % at 3.6 µM; 360,000 compounds, 0.13% hits; AID 602396;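 active = inhibition above the mean inhibition of all tested compounds plus 3 SD, cut at about 73% in these data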
Target sequence (O00482 whole entry, looked up): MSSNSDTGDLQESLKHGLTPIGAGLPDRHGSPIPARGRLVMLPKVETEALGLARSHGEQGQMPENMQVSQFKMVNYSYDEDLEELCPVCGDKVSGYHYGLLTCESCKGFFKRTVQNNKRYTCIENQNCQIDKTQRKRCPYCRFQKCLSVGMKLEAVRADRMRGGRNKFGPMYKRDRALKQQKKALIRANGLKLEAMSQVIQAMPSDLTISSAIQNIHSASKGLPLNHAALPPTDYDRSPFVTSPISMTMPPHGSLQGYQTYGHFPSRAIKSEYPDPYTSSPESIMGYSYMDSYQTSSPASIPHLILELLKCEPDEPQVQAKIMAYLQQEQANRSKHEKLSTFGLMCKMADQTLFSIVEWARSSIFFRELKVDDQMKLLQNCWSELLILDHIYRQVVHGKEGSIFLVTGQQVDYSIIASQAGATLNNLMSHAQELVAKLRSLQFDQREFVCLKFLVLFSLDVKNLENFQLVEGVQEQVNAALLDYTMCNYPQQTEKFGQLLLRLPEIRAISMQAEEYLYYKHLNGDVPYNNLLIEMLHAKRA
Gli antag conf – Gli-SUFU antagonism confirmation, single concentration; shares compounds with Gli-Sufu antag; Sufu-KO-LIGHT cells, Gli luciferase reporter, luminescence; inhibition, % at 5 µM; 2,500 compounds, 40% hits; AID 602428;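 active = mean inhibition at 5 µM reaching about 45%, limit read from the data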
Gli cytotox – counter-screen for Gli-SUFU antagonists: cytotoxicity; shares compounds with Gli-Sufu antag; Sufu-KO-LIGHT cells cytotoxicity, ATP luminescence; cytotoxicity, % at 5 µM; 2,500 compounds, 32% hits; AID 651994;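 active = mean cytotoxicity at 5 µM above about 25%, limit read from the data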;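 note: cells exposed to compound overnight for roughly 16 to 18 hours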
Wnt3a counter – inhibits Wnt3a reporter, counter-screen for Gli-SUFU antagonists; shares compounds with Gli-Sufu antag; inhibition, % at 6.25 µM; Wnt-LIGHT cells, Wnt3a-driven luciferase reporter, luminescence; 2,500 compounds, 20% hits; AID 651995;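 active = mean inhibition above about 25%, limit read from the data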
Gal4-VP16 ctr – inhibits VP16 reporter, flagging COUP-TFII antagonist hits. shares compounds with NR2F2 inh. HEK293 Gal4-VP16 luciferase reporter, luminescence. inhibition, % at 8.5 µM. 2,500 compounds, 25% hits; in the data active = inhibition above about 13%
NR2F2 inh conf – confirmation of human COUP-TFII (NR2F2) inhibitors; AID 687008; HEK293 NGFI-A luciferase reporter, luminescence; inhibition, % at 8.5 µM; shares compounds with NR2F2 inh; 2,500 compounds, 45% hits;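 active = mean inhibition over three repeats above a set limit taken from the earlier primary screen, cut at about 38% in these data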
A number is an active result.

For OCC1OC(n2ccc3c(NO)ncnc32)C(O)C1O (stereo unspecified) the results were SRC3 inh 85, SRC2 inh inactive, NR2F2 inh 47, NCOA1 inh 69, Gli-Sufu antag 75, NR5A2 inv ag 98, Gli antag conf 60, Gli cytotox 54, Wnt3a counter 69, Gal4-VP16 ctr 27 and NR2F2 inh conf inactive.
`COc1ccc(OCC(=O)Nc2nnc(C)s2)cc1` gave SRC3 inh inactive, SRC2 inh inactive, NR2F2 inh inactive, NCOA1 inh inactive, Gli-Sufu antag inactive and NR5A2 inv ag inactive.
For FC(F)(F)c1nc(N2CCCC2)ncc1-c1nnnn1-c1ccc(Cl)cc1 the results were SRC3 inh inactive, SRC2 inh inactive, NR2F2 inh 38.3, NCOA1 inh inactive, Gli-Sufu antag inactive, NR5A2 inv ag inactive, Gli antag conf 53.9, Gli cytotox 45.1, Wnt3a counter inactive, Gal4-VP16 ctr inactive and NR2F2 inh conf inactive.
Cn1nc(-c2ccc(C(=O)N3CCN(Cc4ccccc4)CC3)cc2)c2ccccc2c1=O was read as SRC3 inh inactive, SRC2 inh inactive, NR2F2 inh inactive, NCOA1 inh inactive, Gli-Sufu antag inactive, NR5A2 inv ag inactive, Gli antag conf inactive, Gli cytotox inactive and Wnt3a counter inactive.
`C#CCNC(=O)C[C@H]1C[C@@]2(C(=O)OC)C(=C[C@H](C3CCCC3)O[C@@H]2C)N(CCc2ccc(OC)c(OC)c2)C1=O` gave SRC2 inh inactive and NR2F2 inh inactive.
Screening CC(C)(C)c1ccc(C(=O)O/N=C(\N)c2ccccn2)cc1 returned SRC3 inh 88.4, SRC2 inh 86.3, NR2F2 inh 95.5, NCOA1 inh 89.7, Gli-Sufu antag 86.5, NR5A2 inv ag 88.3, Gli antag conf 91.2, Gli cytotox inactive, Wnt3a counter 101.7, Gal4-VP16 ctr 73.5 and NR2F2 inh conf 101.5.
Cc1ccc(NC(=O)COC(=O)CCc2c[nH]c3ccccc23)cc1 was read as SRC3 inh inactive, SRC2 inh inactive, NR2F2 inh inactive, NCOA1 inh inactive and NR5A2 inv ag inactive.
CCn1nc(C)c(CNC(=O)c2ccc(OC3CCN(Cc4ccccn4)CC3)cc2)c1C was read as SRC3 inh inactive, SRC2 inh inactive, NR2F2 inh 58, NCOA1 inh inactive, Gli-Sufu antag 64, NR5A2 inv ag inactive, Gli antag conf 66, Gli cytotox 33, Wnt3a counter 38, Gal4-VP16 ctr 16 and NR2F2 inh conf 66.
For COc1ccc(S[C@]2(C(=O)N3CCOCC3)CC(=O)N(C(=O)C3CC3)[C@@H]2c2ccc(OC)cc2)cc1 the results were SRC2 inh inactive and NR2F2 inh inactive.
Screening CC(C)CNS(=O)(=O)CC1NCc2cc3c(cc21)OCO3 (stereo unspecified) returned SRC2 inh inactive and NR2F2 inh inactive.
For O=C(Nc1cc(Sc2ccccn2)cc([N+](=O)[O-])c1)c1ccc(Cl)cc1 the results were SRC3 inh inactive, SRC2 inh inactive, NR2F2 inh inactive, NCOA1 inh inactive, Gli-Sufu antag inactive, NR5A2 inv ag inactive, Gli antag conf inactive, Gli cytotox inactive and Wnt3a counter inactive.
Screening O=C(Nc1ccncc1)Nc1ccc(Cl)cc1 returned SRC3 inh inactive, SRC2 inh inactive, NR2F2 inh inactive, NCOA1 inh inactive, Gli-Sufu antag inactive and NR5A2 inv ag inactive.
Screening Cc1csc2c(N3CCN(S(=O)(=O)c4ccc(Cl)cc4)CC3)ncnc12 returned SRC3 inh inactive, SRC2 inh inactive, NR2F2 inh inactive, NCOA1 inh inactive, Gli-Sufu antag inactive and NR5A2 inv ag inactive.
For Nc1ncnc2c(C3OC(CO)C(O)C3O)c[nH]c12 (stereo unspecified) the results were SRC3 inh 94.0, SRC2 inh 69.5, NR2F2 inh 81.8, NCOA1 inh 94.2, Gli-Sufu antag 86.7, NR5A2 inv ag 99.5, Gli antag conf 89.2, Gli cytotox 85.5, Wnt3a counter 100.9, Gal4-VP16 ctr 48.9 and NR2F2 inh conf 80.6.
Screening NC(=O)c1ccc(N2CCN(S(=O)(=O)c3cccs3)CC2)c([N+](=O)[O-])c1 returned SRC3 inh inactive, SRC2 inh inactive, NR2F2 inh 60.5, NCOA1 inh inactive, Gli-Sufu antag 56.1, NR5A2 inv ag inactive, Gli antag conf 65.4, Gli cytotox inactive, Wnt3a counter 35.8, Gal4-VP16 ctr inactive and NR2F2 inh conf 56.4.
Screening Fc1ccc(-n2nnnc2-c2cnc(-c3cccs3)nc2C(F)(F)F)cc1 returned SRC3 inh inactive, SRC2 inh inactive, NR2F2 inh 52.9, NCOA1 inh inactive, Gli-Sufu antag inactive, NR5A2 inv ag inactive, Gli antag conf 56.1, Gli cytotox 30.6, Wnt3a counter inactive, Gal4-VP16 ctr inactive and NR2F2 inh conf 38.5.
NC(=O)c1c(N)[nH]c(C(=O)c2ccccc2)c1-c1ccccc1C(F)(F)F was read as NR2F2 inh inactive.
For O=C(C1CCC(C(=O)N2CCCCC2)CC1)N1CCCCC1 (stereo unspecified) the results were SRC3 inh inactive, SRC2 inh inactive, NR2F2 inh inactive, NCOA1 inh inactive, Gli-Sufu antag inactive and NR5A2 inv ag inactive.
For CC(C)(C)c1ccc(C(=O)NCCOc2ccccc2)cc1 the results were SRC3 inh inactive, SRC2 inh inactive, NR2F2 inh inactive, NCOA1 inh inactive, Gli-Sufu antag inactive and NR5A2 inv ag inactive.
Screening C[C@@H]1COc2cc(N3CCCCC3)ccc2S(=O)(=O)N1 returned SRC2 inh inactive and NR2F2 inh inactive.
COc1ccc(NS(=O)(=O)c2ccc(N3CCOCC3)c(N)c2)cc1 was read as SRC3 inh inactive, SRC2 inh inactive, NR2F2 inh 48, NCOA1 inh inactive, Gli-Sufu antag 62, NR5A2 inv ag inactive, Gli antag conf 61, Gli cytotox 26, Wnt3a counter 28, Gal4-VP16 ctr inactive and NR2F2 inh conf inactive.
Screening CCOC(=O)CC[C@@H]1CC[C@]2(CCCN(C(=O)C3CCCC3)C2)O1 returned SRC2 inh inactive and NR2F2 inh inactive.
For O=C([C@@H]1C[C@H]1c1ccccc1)N1CC[C@H]2[C@H](CCCN2Cc2cc(F)cc(F)c2)C1 the results were SRC2 inh inactive and NR2F2 inh inactive.
`O=C(NCCc1ccccc1)C1CCC(=O)N(CCCN2CCCC2=O)C1` (stereo unspecified) gave SRC3 inh inactive, SRC2 inh inactive, NR2F2 inh inactive, NCOA1 inh inactive, Gli-Sufu antag inactive and NR5A2 inv ag inactive.
